# Results reported in the supplement of paper PMC8387472.
# Key:
# Settings in all cases: mESC; 2uM; 72 h treatment, harvest day 5
# Kenpaullone = compound: O=C1Cc2c([nH]c3ccc(Br)cc23)-c2ccccc2N1 [Kenpaullone]; assay: fraction of microhomology deletions among edited reads; higher = more MH deletions
# Genistein = compound: O=c1c(-c2ccc(O)cc2)coc2cc(O)cc(O)c12 [Genistein]; assay: as above
# [1] = compound: O=c1cc(N2CCOCC2)oc2c(-c3ccc4c(c3)OCCO4)csc12; assay: as above
# Mercaptopurine (6-MP) = compound: S=c1[nH]cnc2nc[nH]c12 [Mercaptopurine (6-MP)]; assay: as above
# [2] = compound: S=c1nc[nH]c2nc[nH]c12 [6-Mercaptopurine (6-MP) Monohydrate]; assay: as above
# [3] = compound: CC(=O)O/N=C1\C(=O)N(Cc2cc(Cl)ccc2Cl)c2ccc(Cl)cc21; assay: fraction of 1-bp insertions among edited reads; higher = more 1-bp insertion outcomes
# [4] = compound: CC(C)(C#N)c1ccc(N2C(=O)OCc3cnc4ccc(-c5cnc6ccccc6c5)cc4c32)cc1; assay: as above
# [5] = compound: CCCCOc1c(C(=O)c2c(F)cc(C)cc2F)c[nH]c2nncc1-2; assay: as above
# [6] = compound: CCN1CCN(CC(=O)Nc2ccc(-c3cccc4c(=O)cc(N5CCOCC5)oc34)c3sc4ccccc4c23)CC1; assay: as above
# [7] = compound: CCc1c2c(nc3ccc(OC(=O)N4CCC(N5CCCCC5)CC4)cc13)-c1cc3c(c(=O)n1C2)COC(=O)[C@]3(O)CC [Irinotecan HCl Trihydrate]; assay: as above
# [8] = compound: CCn1c(=O)c(-c2ccc(Cl)cc2Cl)cc2cnc(Nc3ccc(N4CCNCC4)c(F)c3)nc21; assay: as above
# [9] = compound: CNc1ccc([N+](=O)[O-])c(Nc2ccc3[nH]ncc3c2)n1; assay: as above
# Rifapentine = compound: CO[C@H]1/C=C/O[C@@]2(C)Oc3c(C)c(O)c4c(O)c(c(/C=N/N5CCN(C6CCCC6)CC5)c(O)c4c3C2=O)NC(=O)/C(C)=C\C=C\[C@H](C)[C@H](O)[C@@H](C)[C@@H](O)[C@@H](C)[C@H](OC(C)=O)[C@@H]1C [Rifapentine]; assay: as above
# [10] = compound: COc1ccccc1-c1cc(Nc2cccc(CS(N)(=O)=O)c2)ncn1; assay: as above
# [11] = compound: C[C@@H]1CN(CC(=O)Nc2ccc3c(c2)Cc2cccc(-c4cc(=O)cc(N5CCOCC5)o4)c2S3)C[C@H](C)O1; assay: as above
# [12] = compound: Cc1cc(C)nc(SCC(=O)Nc2ncc(Cc3cccc4ccccc34)s2)n1; assay: as above
# [13] = compound: Cc1ccc(C(=O)NCCCCCC(=O)Nc2ccccc2N)cc1; assay: as above
# [14] = compound: Cc1cccc(CC(=O)N2CCc3c2ccc(-c2cn(C)c4ncnc(N)c24)c3F)n1; assay: as above
# [15] = compound: NC(=O)c1ccc2nc(-c3ccc(Oc4ccc(Cl)cc4)cc3)[nH]c2c1 [Chk 2 inhibitor II (BML-277)]; assay: as above
# Tucidinostat (Chidamide) = compound: Nc1cc(F)ccc1NC(=O)c1ccc(CNC(=O)/C=C/c2cccnc2)cc1 [Tucidinostat (Chidamide)]; assay: as above
Target,fraction of microhomology deletions among edited reads (Kenpaullone),fraction of microhomology deletions among edited reads (Genistein),fraction of microhomology deletions among edited reads [1],fraction of microhomology deletions among edited reads (Mercaptopurine (6-MP)),fraction of microhomology deletions among edited reads [2],fraction of 1-bp insertions among edited reads [3],fraction of 1-bp insertions among edited reads [4],fraction of 1-bp insertions among edited reads [5],fraction of 1-bp insertions among edited reads [6],fraction of 1-bp insertions among edited reads [7],fraction of 1-bp insertions among edited reads [8],fraction of 1-bp insertions among edited reads [9],fraction of 1-bp insertions among edited reads (Rifapentine),fraction of 1-bp insertions among edited reads [10],fraction of 1-bp insertions among edited reads [11],fraction of 1-bp insertions among edited reads [12],fraction of 1-bp insertions among edited reads [13],fraction of 1-bp insertions among edited reads [14],fraction of 1-bp insertions among edited reads [15],fraction of 1-bp insertions among edited reads (Tucidinostat (Chidamide))
"25.0 (DMSO control at this site: 1-bp insertion 0.017, MH deletion 0.774, edited 0.143) GGGCCTGAATGGTGTGGACATCTACTCGCTGGTGAGCTGGTGACTGAAAACATTCAGTGGC",0.739,0.773,0.772,0.71,0.694,0.0158,0.0262,0.017,0.0169,0.0204,0.0225,0.0261,0.0237,0.0265,0.0481,0.0281,0.0223,0.0292,0.0214,0.0363
"38.0 (DMSO control at this site: 1-bp insertion 0.063, MH deletion 0.487, edited 0.17) GGGCTGGGTGCTAAAATGAGGAGCTCCAAGAAGACTGAGGTGAACCTGGAGGCCCCTGAGC",0.414,0.462,0.476,0.474,0.468,0.0549,0.0615,0.0554,0.0485,0.0536,0.0578,0.0482,0.0681,0.0731,0.178,0.0549,0.0526,0.0567,0.0523,0.0633
"28.0 (DMSO control at this site: 1-bp insertion 0.035, MH deletion 0.77, edited 0.142) TGGTTCTTCCTTTGTAGAGAGTGTTCATCTGGGAATCTGGGACTTGGATGAGACAATCATT",0.736,0.784,0.818,0.718,0.693,0.0335,0.0355,0.0391,0.0168,0.0322,0.029,0.0402,0.0344,0.0432,0.078,0.0369,0.0388,0.0456,0.0349,0.0493
"3.0 (DMSO control at this site: 1-bp insertion 0.109, MH deletion 0.149, edited 0.09) TGCTAGCGCCCCCACAAAGCGGACCAGCCAGCACTATAGGGAATAAGGCCAACTTGCACCC",0.194,0.196,0.162,0.168,0.254,0.126,0.122,0.16,0.0557,0.111,0.126,0.124,0.133,0.13,0.244,0.144,0.112,0.15,0.121,0.123
"31.0 (DMSO control at this site: 1-bp insertion 0.315, MH deletion 0.329, edited 0.026) ACCTCCACAGGCTGGGTGGCCCGGAGGCTGGGCGGCCCGGAGGCTGGGCTGGGCGAGTATC",0.518,0.477,0.404,0.459,0.408,0.215,0.14,0.2,0.106,0.105,0.115,0.185,0.232,0.192,,0.196,0.214,,,0.0994
"17.0 (DMSO control at this site: 1-bp insertion 0.112, MH deletion 0.348, edited 0.058) CCATAGCGCGATAAATATGACGGCTCATCCTGTATGACGGCTCATCCTGTATCAACTGTCC",0.377,0.409,0.342,0.422,0.393,0.12,0.143,0.145,0.0756,0.161,0.166,0.165,0.136,0.158,0.354,0.14,0.15,0.124,0.14,0.168
15.0 GCGCCTCCAATGACCCAGTGGGATCCTACTCCATAATGGGATCCTGGGGATTCCTCGCTCC,,0.299,,,0.339,0.254,0.168,,,,,,0.167,,,0.185,0.19,,,0.158
"1.0 (DMSO control at this site: 1-bp insertion 0.521, MH deletion 0.323, edited 0.141) GTGTCACAGTGCACGAGTGACGGGATAATGTGCTGACAGGTAATTGATAGGCTTCCAACTT",0.197,0.286,0.276,0.227,0.218,0.514,0.557,0.595,0.243,0.586,0.545,0.665,0.573,0.628,0.8,0.594,0.577,0.588,0.594,0.605
46.0 TTAAGAGCAATGTTCACGCAACTTGAAATTATATCTGTGGTCTTCAAATTGTCTTTTGTCA,,0.375,,,0.33,,0.09,0.208,,,,0.243,0.165,,,,0.222,,,0.178
"47.0 (DMSO control at this site: 1-bp insertion 0.095, MH deletion 0.585, edited 0.118) GAGTGGTCCCGAGCCAGGAACTGTGTGTGTTGCAGGGGGGCAGTAACTCCCCAACTCCCTC",0.486,0.508,0.554,0.46,0.401,0.0999,0.09,0.121,0.0733,0.118,0.0775,0.106,0.102,0.0993,0.269,0.0938,0.12,0.0914,0.0791,0.14
